# Assay results published in PubChem BioAssay AID602441 (National Center for Advancing Translational Sciences (NCATS), 2012).
# Fewer than 10 of roughly 1,300 compounds were called active. Inconclusive results (about 9%) are left out. The call rests on the fitted dose curve; in most records, active means well fitted curve in the direction sought with a large enough effect; inconclusive means small, poorly fitted or top-dose-only effect, or another doubt; inactive means no such curve, though single readings can be large or run the other way. A selection follows. Entries that show only a call come without a potency.
# Test: qHTS for antagonists of the Thyroid Stimulation Hormone Receptor: Hit Validation in Parental Cell Line
# Settings: parental HEK293 cells lacking TSHR, counter-screen; series mostly up to 56.9 µM
# Text: The thyroid-stimulating hormone receptor (TSHR) is a member of the 7 trans-membrane-spanning receptor (7TMR) family of cell surface receptors. TSHR-mediated hyperthyroidism is important in thyroid pathology. The development of small molecule antagonists of TSHR may lead to therapeutic approaches for TSHR-mediated hyperthyroidism caused by constitutively activating mutations or stimulating auto-antibodies associated with Graves' disease. Graves' disease is the leading cause of hyperthyroidism and is caused by autoantibodies that stimulate TSHR (TsAbs) causing thyroid growth and unregulated overproduction of thyroid hormones and existing treatments have liabilities (agranulocytosis). In addition, TSHRs are known to be expressed in multiple extrathyroidal tissues including bone, brain, kidney, testis, fat and cells of the immune system but the role of the TSHR in these tissues is not clear. Therefore, TSHR antagonists/inverse agonists could be used as probes of extrathyroidal TSHR function. Finally, TSHR inverse agonists, which are a subclass of antagonists that inhibit agonist-independent (or basal or constitutive) TSHR signaling, could be used to inhibit TSH-independent signaling in patients with recurrent or metastatic thyroid cancer who are receiving thyroid hormone to suppress TSH.
# In collaboration between scientist from the NCGC and the NIDDK, a miniaturized HTRF high-throughput screen was developed. It's a cell based assay, where an anti cAMP antibody contains a fluorescent cryptate tag (excitation 337 nm; emission 620 nm) and the acceptor is cAMP-d2 (excitation 620 nm; emission 665 nm). When antibody and cAMP-d2 interact and are excited by a 337 nm light, a FRET occurs resulting in emission at 665 nm. The assay is competition between cAMP-d2 and cAMP (from the cell lysate). The homogeneous protocol allows for one step dispense after stimulation that is automation friendly. This is a hit validation assay in a counterscreen using parental HEK 293 cells lines.
# NIH Chemical Genomics Center [NCGC]
# NIH Molecular Libraries Probe Centers Network [MLPCN]
# Assay Provider: Marvin Gershengorn, NIDDK
# An anti cAMP antibody contains a fluorescent cryptate tag (excitation 337 nm; emission 620 nm) and the acceptor is cAMP-d2 (excitation 620 nm; emission 665 nm). When antibody and cAMP-d2 interact and are excited by a 337 nm light, a FRET occurs resulting in emission at 665 nm. The assay is competition between cAMP-d2 and cAMP (from the cell lysate). The homogeneous protocol allows for one step dispense after stimulation that is automation friendly. This assay uses parental HEK-EM 293 cells
row,Structure (SMILES),Potency
1,O=c1[nH]c(-c2ccccc2F)nc2c1sc(=S)n2Cc1ccccc1,inactive
2,COc1cc(/C=N/Nc2ccc(C(=O)O)cc2)ccc1O,inactive
3,COc1ccc2ccccc2c1/C=N/NC(=O)c1nnn(-c2nonc2N)c1C(C)C,inactive
4,Cc1nn(Cc2ccc(Cl)cc2)c(C)c1NC(=O)c1noc2c1CCc1ccccc1-2,inactive
5,COC(=O)c1ccc(COc2cc(O)c3c(c2)OC(C)(C)CC3=O)cc1,inactive
6,COc1ccc(C2=NS(=O)(=O)N(C)C(C(=O)Nc3ccc4c(c3)OCO4)=C2)cc1OC,inactive
7,O=[N+]([O-])c1ccc(NC(=S)NCCc2ccc(F)cc2)cc1,inactive
8,CS(=O)(=O)c1ccc(C(=O)OCC(=O)NC(=O)C2CCCCC2)cc1[N+](=O)[O-],inactive
9,N#C/C(=N/Nc1ccc(OC(F)(F)F)cc1)C(N)=S,inactive
10,COCCn1nnnc1C(c1cccs1)N1CCN(c2cc(C)ccc2C)CC1 (stereo not given),inactive
11,CC(=O)c1ccc(N2CCN(C(=S)Nc3ccc(Oc4ccccc4)cc3)CC2)cc1,inactive
12,CC(C)(C)c1ccc(C(=O)CC(Sc2ccc(Cl)cc2)C(=O)O)cc1 (stereo not given),inactive
13,Cc1ccc(-c2csc(NC(=O)c3ccc4c(=O)n5c(nc4c3)CCCCC5)n2)cc1,inactive
14,Cc1ccc2nc(NC(=O)C3CCN(S(=O)(=O)c4cc([N+](=O)[O-])ccc4Cl)CC3)sc2c1,inactive
15,CC(=O)c1c(C)[nH]c(C(=O)COc2cc(C)ccc2C(C)C)c1C,inactive
16,Cc1ccc(CSc2nnc(SCC(=O)N/N=C/c3c(C)nn(-c4ccccc4)c3C)s2)cc1,inactive
17,COCC1CCCCN1C(=O)C1CCN(c2nc(-c3ccccc3)nc3c2CCC3)CC1 (stereo not given),inactive
18,Cc1cc(C)c(-c2csc(NC(=O)/C=C/c3cccs3)n2)c(C)c1,inactive
19,O=C(Nc1nc(-c2cccs2)cs1)c1ccc(S(=O)(=O)N2CCCCC2)cc1,inactive
20,COc1ccc(-c2c(C(F)(F)F)[nH]n3c(=O)cc(-c4ccccc4)nc23)cc1,inactive
21,COc1ccccc1NS(=O)(=O)c1cc(NC(=O)c2ccc3c(c2)OCCO3)ccc1C,inactive
22,Cc1ccc(-n2c(Cl)c(Cl)nc(Cl)c2=O)cc1,inactive
23,O=C(CC1S/C(=N/N=C2CCCCCC2)NC1=O)Nc1ccc(Br)cc1F (stereo not given),inactive
24,NS(=O)(=O)c1ccc(NCc2ccccc2OCc2ccccc2F)cc1,inactive
25,C=CCC1(CC=C)CCCN1C(=O)c1cc(COc2ccc(C)nc2)on1,inactive

row,Structure (SMILES),Potency
1,Cc1ccc([N+](=O)[O-])cc1S(=O)(=O)Nc1ccc(-c2ccc(N3CCCC3)nn2)cc1,inactive
2,O=C(c1cc(COc2cccc3cnccc23)on1)N1CCCC(CCCO)C1 (stereo not given),inactive
3,COc1ccc(N2CCN(C(=O)c3ccccc3N(C)S(=O)(=O)c3ccccc3)CC2)cc1,inactive
4,O=S(=O)(NCc1csc(-c2ccccc2)n1)c1ccc(Cl)s1,inactive
5,O=C(O)c1nn(CC(=O)N2CCN(c3ncc(C(F)(F)F)cc3Cl)CC2)c(=O)c2ccccc12,inactive
6,Cc1ccc(C(=O)COC(=O)CCN2C(=O)C3C4CCC(C4)C3C2=O)cc1[N+](=O)[O-] (stereo not given),inactive
7,CC(C)Oc1ccc(C(=O)Nc2ccc(Cl)c(S(=O)(=O)Nc3ccc(Cl)cc3)c2)cc1,inactive
8,Clc1ccc2c(c1)-c1nnc(Br)n1-c1ccccc1S2,inactive
9,CN(c1ccc(OCC(=O)Nc2nc3ccccc3s2)cc1)S(=O)(=O)c1ccccc1,inactive
10,O=C(Nc1nc(-c2ccc(S(=O)(=O)N3CCCCCC3)cc2)cs1)c1ccccc1,inactive
11,CC(C)(C)c1cc2nc3c(c(=O)n2[nH]1)CN(Cc1ccccc1)C3=O,inactive
12,CSc1cccc(NC(=O)C2CCCN(S(=O)(=O)c3ccc(F)cc3)C2)c1 (stereo not given),inactive
13,Cc1ccccc1-c1cc(C(=O)Nc2sc(C(=O)OC(C)C)c(C)c2C#N)c2ccccc2n1,inactive
14,Cc1ccccc1Oc1cc(-n2ncc(Cl)c(Cl)c2=O)ncn1,inactive
15,O=C(Nc1nnc(S(=O)(=O)N2CCCCC2)s1)c1cccc(Br)c1,inactive
16,COc1ccc(-c2sc3ccc(N4CCOCC4)cc3c2C#CCO)cc1,inactive
17,CCN(CC)S(=O)(=O)c1cccc(NC(=O)CNc2cccc(S(=O)(=O)N3CCOCC3)c2)c1,inactive
18,COc1cc(/C=C(\C#N)c2nc3ccccc3s2)cc([N+](=O)[O-])c1O,inactive
19,O=C(NCC1CCCN(C(=O)c2cccc(C(F)(F)F)c2)C1)c1ccc(F)cc1 (stereo not given),inactive
20,COc1ccc(CN(C)C(=O)COC(=O)c2cnc(Cl)c(Cl)c2)cc1,inactive
21,Cc1sc2nc(-c3ccccn3)[nH]c(=O)c2c1-c1ccccc1,inactive
22,COc1ccc(CCNc2ncnc3sc(C)cc23)cc1OC,inactive
23,Cc1ccc(S(=O)(=O)/N=C2/NC(=O)/C(=C\c3cc(Br)cc(Br)c3O)S2)cc1,inactive
24,CSc1cnn(Cc2ccccc2)c(=O)c1SCc1ccccc1,inactive
25,Cc1nn(CCCC(=O)Nc2cc(Oc3ccccc3)cc([N+](=O)[O-])c2)c(C)c1[N+](=O)[O-],inactive

row,Structure (SMILES),Potency
1,O=C1c2ccccc2C(=O)N1CCCCSc1nnnn1-c1ccccc1,inactive
2,COc1ccc(C(=O)N2CCN(c3ccc([N+](=O)[O-])c(NCCc4ccc(OC)c(OC)c4)c3)CC2)cc1,inactive
3,CCOC(=O)c1sc(NC(=O)c2cc(-c3ccccc3C)nc3ccccc23)c(C#N)c1C,inactive
4,Cc1ccc(CN2CCc3c(OCc4ccc(F)cc4)cccc3C2=O)cc1,inactive
5,COC(=O)c1ccc(/C(O)=C(\C#N)c2nc3ccccc3s2)cc1,inactive
6,COc1ccc(Cn2nnnc2C(C(C)C)N2CCN(c3ccccc3OC)CC2)cc1 (stereo not given),inactive
7,Nc1ncc(Br)cc1S(=O)(=O)Nc1cc(C(F)(F)F)cc(C(F)(F)F)c1,inactive
8,O=C(Cn1nc(Cc2cccnc2)c2ccccc2c1=O)NCC1COc2ccccc2O1 (stereo not given),inactive
9,CCCc1ccc(-c2c(C)sc(NC(=O)c3ccnn3C)c2C#N)cc1,inactive
10,Cc1ccc(/C=C/C(=O)Nc2ccc(Oc3ccccc3)cc2)o1,inactive
11,O=[N+]([O-])c1ccc(NC(=S)NCc2ccc(F)cc2)cc1,inactive
12,Clc1cc(Cl)c(OCc2nc(-c3ccccn3)no2)cc1Cl,inactive
13,O=c1cc(-c2ccccc2)nc2c(-c3ccccc3)c(C(F)(F)F)[nH]n12,inactive
14,COc1ccc(OC)c2c1C(=O)C(Cl)=C(Cl)C2=O,inactive
15,O=C(COC(=O)c1ccccc1SCC(=O)N1CCCC1)Nc1ccccc1,inactive
16,N#C/C(=C\c1ccc(Oc2ccc(C(F)(F)F)cc2[N+](=O)[O-])cc1)c1nc2ccccc2[nH]1,inactive
17,N#C/C(=N\Nc1ccc(S(=O)(=O)N2CCCCCC2)cc1)C(N)=S,inactive
18,CC(NC(=O)c1ccc([N+](=O)[O-])o1)C1CC2CCC1C2 (stereo not given),inactive
19,O=C(CNc1ccc(C(F)(F)F)cc1)Nc1cccc(S(=O)(=O)N2CCCC2)c1,inactive
20,Cc1ccc(C(=O)Nc2nc(-c3ccc(F)cc3)cs2)o1,inactive
21,C=CC[C@H](CC(=O)N(CCO)Cc1ccccc1)C(=O)N[C@H](COC(=O)[C@@H](CC=C)Cc1ccc(F)cc1)C(C)(C)C,inactive
22,COc1ccc(NS(=O)(=O)c2cccc(NC(=O)C3=NN(c4ccccc4)C(=O)CC3)c2)cc1,inactive
23,CCCC(=O)N(C1CC(C)C(C#N)(C#N)C1(C#N)C#N)N(C)C (stereo not given),inactive
24,CCc1noc(C)c1C(=O)Oc1ccc(N(C)S(=O)(=O)c2ccc(C)cc2)cc1,inactive
25,Cc1ccc(NC(=O)COc2cccc3c2OC(C)(C)C3)c(O)c1,inactive

row,Structure (SMILES),Potency
1,CCn1c(=NC(=O)CSC(C)=O)sc2ccccc21,inactive
2,COc1ccc(-c2csc(NC(=O)c3ccccc3NS(=O)(=O)c3ccc(C)cc3)n2)cc1,inactive
3,Cc1cc2c(NCc3ccccc3)ncnc2s1,inactive
4,CC1=C(OC(=O)c2ccccc2)C(C)(C)C(c2ccccc2)OC1=O (stereo not given),inactive
5,CC(C)C(C)NC(=O)COc1ccc(Sc2ccc(OCC(=O)NC(C)C(C)C)cc2)cc1 (stereo not given),inactive
6,COc1ccc(C(=O)Nc2ccc(Cl)c(S(=O)(=O)Nc3ccccc3OC)c2)cc1,inactive
7,COc1ccc(C(=O)c2ccccc2)c2c(O)ccc(C(=O)c3ccccc3)c12,inactive
8,O=C(COc1ccc(Cl)cc1Cl)Nc1ccc(C(=O)Nc2ccccc2C(=O)O)cc1,inactive
9,Cc1ccccc1-n1sc2cc(F)ccc2c1=O,inactive
10,O=C(Nc1cccc(S(=O)(=O)N2CCCCC2)c1)c1ccc2c(=O)n3c(nc2c1)CCCCC3,inactive
11,COc1ccc(-c2csc3ncnc(N4CCN(S(=O)(=O)c5cccs5)CC4)c23)cc1,inactive
12,N#Cc1ccc(CN2CCN(C(=O)c3ccc(S(=O)(=O)N4CCCCCC4)cc3)CC2)cc1,inactive
13,CCOc1ccc(-c2csc(/C(C#N)=C\c3ccc(O)c([N+](=O)[O-])c3)n2)cc1,inactive
14,Cc1ccc(-c2csc(N(CCO)CCCn3c(C(F)(F)F)nc4ccccc43)n2)cc1,inactive
15,O=C(Cn1cnc2ccccc21)Nc1ccc2c(c1)OCCCO2,inactive
16,O=[N+]([O-])c1cc(Br)c(O)c(/C=N/Nc2nnnn2-c2cccc3ccccc23)c1,inactive
17,C=CCN1C(=O)C(Cc2ccc(OC)cc2)S/C1=N/N=C/c1ccco1 (stereo not given),inactive
18,CN(C)S(=O)(=O)c1ccc(N2CCN(S(=O)(=O)c3ccc(F)cc3)CC2)c(Cl)c1,inactive
19,COCC(C)n1c(COc2ccccc2F)nnc1SCc1c(C)noc1C (stereo not given),inactive
20,CC1CCCCN1C(=O)CSCC(=O)Nc1nc(-c2cccs2)cs1 (stereo not given),inactive
21,Cc1cc(NC(=O)c2cccc(S(=O)(=O)N3CCOCC3)c2)c2ccccc2n1,inactive
22,Cc1ccccc1CS(=O)(=O)c1ncc(Cl)c(C(=O)Nc2ccc(F)cc2)n1,inactive
23,CCN(Cc1ccccc1)c1ccc(/C=N/NC(=O)c2cccc(S(=O)(=O)N3CCOCC3)c2)cc1,inactive
24,O=C1NC(=S)N(C(=O)c2ccc(F)cc2)/C1=C/c1ccccc1,inactive
25,O=S(=O)(/N=C(/Nc1cccc2ccccc12)c1ccccc1)c1cccs1,inactive
